Screening results: PubChem, National Center for Advancing Translational Sciences (NCATS)
KCNH2 3.1 inh: inhibitors of human KCNH2 3.1 potassium channel isoform | U2OS KCNH2 3.1, thallium flux FluxOr; stronger effect = lower value | activity change, % (tested at about 1.8 µM) | hit rate 0.95% among 340,000;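 active = maximum activity change below -70%; inconclusive = maximum activity change from -70% to -50%; inactive = maximum activity change above -50%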;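 also: thallium influx rate constant from kinetic fluorescence after stimulation buffer; % is scaled to controls: 0 for no effect and ±100 for the full control effect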
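Kinetic fluorescence (2 min after stimulation buffer) measures Tl+ influx through KCNH2 3.1 expressed by viral transduction in U2OS cells; the rate constant is normalized against DMSO controls serving as positive and negative references.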
ClpP mod: qHTS Assay for Activators of ClpP. ATP-dependent Clp protease proteolytic subunit (Bacillus subtilis (strain 168)), P80244. purified B. subtilis ClpP, FRET peptide cleavage, 20 min. Potency, µM (series often up to 57.5 µM), without a hit: at the highest dose activity change, negative = active. hit rate 1.9% among 340,000; active = well fitted falling curve with a large enough effect; inconclusive = small, poorly fitted or top-dose-only effect; inactive = no such curve, though single readings can be large or run the other way; also: potency is read from the fitted curve at half-maximal effect; the source files actives as falling curves though it sought activators and does not explain the sign; nearly all actives have a fitted effect of over 65% in size
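ClpP 10 microg/mL final, pH 8 Tris/KCl buffer with BSA, glycerol, Tween-20; compound pinned in; FRET-FV substrate; RT 20 min; Ex320/Em430; ΔFRET vs ADEP 5.8 microM, DMSO, no enzyme.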
BCR signal inh: blocks chronic active B-cell receptor signaling; Potency, µM (top dose mostly 46.1 µM), for the others: top-dose activity change, negative = inhibition, hits mostly inhibitors; AID 493014; hit rate 0.05% among 340,000; ABC-DLBCL IkBa-CBG/CBR reporter, luminescence ratio, 4 h; active = well fitted inhibition curve with a large enough effect in the signal ratio, with a control signal flat, not every such curve was filed as active; inconclusive = small, poorly fitted or top-dose-only effect, or effect the other way, or a change in a side signal; the % refers to the signal ratio;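 also: potency is read from the fitted curve at half-maximal effect; plate controls were basal doxycycline-induced cells for no effect and cells given 10 µM MG132 for full effect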
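Concentration-response series (up to 46 uM) were applied to TMD8 dual-reporter cells for 4 h at 37C with doxycycline. Green/red ratio, after filter-overlap correction, defined %Activity; red signal alone was normalised to basal cells and zero luminescence.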
KCNH2 WT inh: KCNH2 (human, wildtype) channel inhibition | U2OS, BacMam KCNH2, thallium flux FluxOr; stronger effect = lower value | activity change, % at 1.84 µM | hit rate 0.37% among 340,000 | AID 720551;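 active = maximum activity change below -70%; inconclusive = maximum activity change between -70% and -50%; inactive = maximum activity change above -50%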; also: % is scaled to controls: 0 for no effect and ±100 for the full control effect
Target sequence (Q12809 whole entry, looked up): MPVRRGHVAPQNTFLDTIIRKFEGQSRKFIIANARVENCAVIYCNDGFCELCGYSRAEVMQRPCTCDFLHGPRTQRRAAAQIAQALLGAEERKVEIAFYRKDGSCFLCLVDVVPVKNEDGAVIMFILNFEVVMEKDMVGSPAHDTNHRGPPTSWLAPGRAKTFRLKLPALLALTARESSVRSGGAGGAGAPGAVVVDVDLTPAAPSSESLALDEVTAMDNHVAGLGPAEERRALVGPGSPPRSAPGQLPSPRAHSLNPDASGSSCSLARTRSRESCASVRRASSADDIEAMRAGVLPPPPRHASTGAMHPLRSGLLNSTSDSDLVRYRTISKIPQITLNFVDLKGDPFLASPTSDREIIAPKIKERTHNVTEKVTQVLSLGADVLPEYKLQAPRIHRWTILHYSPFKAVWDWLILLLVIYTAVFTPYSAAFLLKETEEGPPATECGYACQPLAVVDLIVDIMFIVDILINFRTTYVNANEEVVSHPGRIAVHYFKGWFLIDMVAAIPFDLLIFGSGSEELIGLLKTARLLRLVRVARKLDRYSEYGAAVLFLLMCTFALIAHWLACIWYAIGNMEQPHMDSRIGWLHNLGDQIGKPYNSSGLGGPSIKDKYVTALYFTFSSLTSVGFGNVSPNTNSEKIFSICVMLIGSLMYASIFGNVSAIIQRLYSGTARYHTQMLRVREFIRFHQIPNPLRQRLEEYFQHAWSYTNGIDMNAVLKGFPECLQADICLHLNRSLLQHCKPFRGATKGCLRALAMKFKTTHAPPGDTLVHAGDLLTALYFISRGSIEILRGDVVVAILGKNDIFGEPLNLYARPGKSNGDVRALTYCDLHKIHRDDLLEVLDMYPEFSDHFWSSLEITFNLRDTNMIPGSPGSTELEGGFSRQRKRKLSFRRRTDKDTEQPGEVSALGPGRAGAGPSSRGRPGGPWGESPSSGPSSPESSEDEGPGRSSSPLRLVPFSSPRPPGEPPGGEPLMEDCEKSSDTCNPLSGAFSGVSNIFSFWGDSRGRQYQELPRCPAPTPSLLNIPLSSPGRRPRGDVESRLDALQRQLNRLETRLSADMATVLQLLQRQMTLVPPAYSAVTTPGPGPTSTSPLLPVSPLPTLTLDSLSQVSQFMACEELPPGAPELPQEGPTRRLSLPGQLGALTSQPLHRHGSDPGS
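U2OS cells were transduced with wild-type KCNH2 virus (2.03 x 10^8 / mL) for 4 h at room temperature, then cultured overnight at 37 C. Thallium flux was read with FluxOr dye. Rate constants were normalized to DMSO controls.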
LDHA inh: LDHA (human) enzyme inhibition; P00338; purified LDHA, NADH/diaphorase-resazurin fluorescence; stronger effect = lower value; activity change, % (values are at about 110 or 230 µM); hit rate 0.15% among 480,000; AID 1347041; in the data active = activity change below about -30%; inconclusive = mostly about -25% to -30%;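 also: plate controls were DMSO wells for no effect and wells without enzyme for full effect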
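Enzyme activity of human lactate dehydrogenase 5 (2 nM; 0.06 mM NADH, 0.2 mM pyruvate, 5 min, RT) is measured via a resazurin/diaphorase fluorescence readout of residual NADH.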
ALOX12 inh: blocks human arachidonate 12S-lipoxygenase | purified 12hLO, xylenol orange hydroperoxide absorbance | Potency, µM (titrated, usually from 108 µM), for the others: top-dose activity change, negative = inhibition, most hits filed as inhibitors | hit rate 1.1% among 580,000; active = well fitted inhibition curve with a large enough effect; inconclusive = small, poorly fitted or top-dose-only effect, or another doubt; inactive = no such curve, though single readings can be large or run the other way; also: potency is read from the fitted curve at half-maximal effect; % is scaled to controls: 0 for no effect and ±100 for the full control effect
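Purified human 12hLO (150 nM final) in 25 mM Hepes, 0.01% Triton X-100, pH 7.0 was preincubated 15 min at room temperature with compound. Then 40 uM arachidonic acid was added, 30 min. Hydroperoxide was read by Fe-XO absorbance ratio 573/405 nm.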
* = called active by the depositor; ? = inconclusive; nt = not tested or not shown; [ ] = dose if it differs, or a comment. Rows were chosen to be rich in hits. Some 3% of all compounds tested hit in one or more screens of this group.

SMILES | KCNH2 3.1 inh | ClpP mod | BCR signal inh | KCNH2 WT inh | LDHA inh | ALOX12 inh
CCCNC(=O)NC(=O)CN(C)Cc1ccccc1C(F)(F)F | nt | nt | nt | nt | 0 | -19%
Cc1cccc(N=C2NN=C(c3ccc4c(c3)OCCO4)CS2)c1 | -2 | -4% | ? | 6 | -5 | -18%
CCN(CC)c1ccc(NC(=O)CN2CCN(CC(=O)Nc3ccc(OC)cc3)CC2)cc1 | -86* | 0% | 0% | 6 | -2 | 0%
O=C(CCc1nc(-c2ccccc2)c(-c2ccccc2)o1)OCc1ccc(Br)cc1 | -14 | 28µM* | -7% | -3 | -3 | 17%
C=CCN1C(=O)c2ccc(C(=O)N(CC(C)C)c3c(N)n(CCCC)c(=O)[nH]c3=O)cc2C1=O | -147* | nt | 2% | 0 | -5 | -2%
CCCc1nc(SC)ncc1C(=O)Nc1ccc(C)cc1Cl | nt | nt | nt | nt | -6 | ?
Cc1cc(C)nc(NC(c2ccccn2)c2cc(C)sc2NC(=O)c2ccco2)n1 (stereo not given) | nt | nt | nt | nt | -4 | ?
COc1ccc(-c2cc(C(=O)NCCc3ccc(S(N)(=O)=O)cc3)c3ccccc3n2)cc1 | -78* | nt | ? | 8 | -13 | -6%
Cc1ccc(-n2nc(CO)c(C(=O)NCCO)n2)cc1 | nt | 8.9µM* | nt | nt | -9 | -9%
O=C(NC(=S)Nc1ccccc1N1CCCC1)c1cccs1 | 18 | -2% | 20% | -7 | 1 | -30%
CC[C@@]1(C(=O)OC)N[C@H](CN(C)C(=O)COc2ccccc2)[C@@H]2C(=O)N(C)C(=O)[C@@H]21 | -8 | 1% | 5% | 2 | -4 | ?
O=C(O)C(c1c[nH]c2cc(F)ccc12)N1CCN(C(c2ccccc2)c2ccccc2)CC1 (stereo not given) | nt | nt | nt | nt | -9 | 18µM*
COc1ccc(Cl)cc1S(=O)(=O)n1ccnc1C(C)C | -83* | 2% | ? | 2 | -3 | nt
Cn1c(N/N=C/c2c[nH]c3ccccc23)nc2ccccc21 | 7 | -9% | ? | 33 | -2 | 45µM*
Cc1ccc(C(=O)NC(=S)Nc2ccc(N3CCOCC3)cc2)c(C)c1 | -31 | nt | 0% | -14 | -9 | 7.9µM*
O=C(/C=C\c1ccccc1)Nc1ccc(NC(=O)c2ccco2)cc1 | -80* | nt | 2% | 11 | -15 | -14%
Nc1ccc(N=Cc2ccc(Cl)cc2Cl)cc1Cl | nt | nt | nt | nt | 9 | ?
O=C(COc1ccccc1)NC(=S)Nc1cccc2c(O)cccc12 | -14 | 7% | nt | -5 | 3 | 45µM*
COc1cc(OC)cc(C(=O)NC(=S)Nc2ccc3c4c(cccc24)CC3)c1 | -7 | 4% | 1% | -9 | 9 | ?
COc1c(C)cc(S(=O)(=O)N2CCCC2)c(C)c1C | -13 | -2% | ? | 1 | -9 | -12%
CSc1nnc(-c2ccco2)c(-c2ccco2)n1 | -3 | 0% | 2% | -1 | 7 | 22µM*
CCCCN(C(=O)c1ccc(Cl)cc1)C1CC2CCC(C1)N2C (stereo not given) | -82* | -5% | -1% | 5 | -8 | 0%[57.4 µM]
CCc1cccc2c(C(CC(=O)N3CCC(C)CC3)c3cccc(C)c3)c[nH]c12 (stereo not given) | nt | nt | nt | nt | nt | 8%
CCOc1ccc(/C=N/OCc2ccc(F)cc2Cl)cc1 | nt | nt | nt | nt | 1 | 29%
O=C(c1cccs1)N(c1ccccc1)C1C=CS(=O)(=O)C1 (stereo not given) | nt | nt | nt | nt | 0 | 2%
O=C(NCCc1ccc(Cl)cc1)C12CC3CC(CC(Cl)(C3)C1)C2 | nt | nt | nt | nt | 1 | -21%
COc1ccc(C2OC34CCCCC3C(C#N)(C#N)C2(C#N)C(=N)O4)cc1 (stereo not given) | 6 | 11µM* | 4% | -13 | 13 | -20%
COc1cccc(CC(=O)N2CC(Oc3ccc(-c4nc(-c5ccccc5)no4)cc3)C2)c1 | nt | nt | nt | nt | nt | -10%
